Most compounds without a hit are left out; they make up all but 12% or so of the library.
BAZ2B block: inhibitors of human BAZ2B bromodomain | AlphaScreen BAZ2B-H3K14Ac peptide displacement | Potency, µM (series often up to 114 µM), inactives show top-dose activity change, negative = inhibition, usual class: inhibitors | 360,000 compounds, 4.4% hits; note: % is set by controls: 0 for no effect and ±100 for the full control effect; nearly all actives have a fitted effect of over 60% in size
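Compounds, titrated to a top concentration of 110 uM, were incubated 30 min at room temperature with preformed BAZ2B/acetyl-K14 H3 peptide complex (50 nM each). Proximity signal was measured by AlphaScreen after 20 min with beads.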
HP1b binding inh: HP1-beta chromodomain-methylated histone interaction inhibition. Potency, µM (doses to about 114 µM), without a hit: at the top dose activity change, negative = inhibition, usual class: inhibitors. AlphaScreen HP1-beta / biotin-H3K9me3 peptide binding. P83916. AID 540317. 390,000 compounds, 0.56% hits; note: nearly all actives have a fitted effect of over 70% in size
Target sequence (P83916 whole entry, looked up): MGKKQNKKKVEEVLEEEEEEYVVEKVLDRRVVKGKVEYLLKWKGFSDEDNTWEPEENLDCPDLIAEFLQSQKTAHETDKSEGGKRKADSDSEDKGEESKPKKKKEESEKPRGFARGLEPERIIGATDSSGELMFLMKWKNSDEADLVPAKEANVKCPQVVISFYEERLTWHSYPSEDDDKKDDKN
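Compound inhibition of the preformed complex between 50 nM HP1-beta and 50 nM biotinylated H3K9me3 peptide was read by AlphaScreen. Buffer was PBS pH 7.4 with 0.01% Tween-20. Incubations ran 30 min at room temperature, with 10 ug/mL donor/acceptor beads.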
JMJD2A Tudor: inhibitors of human JMJD2A Tudor domain. 390,000 compounds, 4.4% hits. Potency, µM (titrated, usually from 114 µM), for inactives: at the top dose activity change, negative = inhibition, actives largely listed as inhibitors. AlphaScreen JMJD2A-Tudor / H3K4me3 peptide binding. AID 504339; note: % is set by controls: 0 for no effect and ±100 for the full control effect; nearly all actives have a fitted effect of over 50% in size
L3MBTL1 block: L3MBTL1 (human) inhibition | Potency, µM (top dose mostly 57.1 µM), for the others: at the top dose activity, negative = inhibition, actives largely listed as inhibitors | AID 485360 | AlphaScreen L3MBTL1–H3K9me1 peptide binding | Q9Y468 | 230,000 compounds, 0.66% hits; note: % is set by controls: 0 for no effect and ±100 for the full control effect; nearly all actives have a fitted effect of over 60% in size
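Displacement of a biotinylated histone H3(1-15) peptide monomethylated at Lys9 (75 nM) from L3MBTL1 (50 nM) was measured by AlphaScreen after a 30 min room-temperature compound incubation; cefsulodin titration served as intraplate control.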
Sfp PPTase inh: inhibitors of Bacillus subtilis Sfp phosphopantetheinyl transferase. 310,000 compounds, 3.5% hits. Potency, µM, inactives show largest response in the series, negative = inhibition, most hits filed as inhibitors. Q9F4F7. Biochemical Sfp PPTase activity, qHTS;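 note: the enzyme is Sfp with the accession as filed and its product quenches rhodamine fluorescence; 0% = enzyme reaction without inhibitor and -100% = no enzyme wells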
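Buffer: 50 mM Hepes-Na pH 7.6, 10 mM MgCl2, 0.01% Nonidet P-40, 0.01% BSA. Enzyme 15 nM, pre-exposed to compound 15 min; substrates then added and fluorescence change tracked over 30 min.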
G9a inh: blocks human histone lysine methyltransferase G9a; 350,000 compounds, 8.8% hits; AID 504332; Potency, µM (series often up to 102 µM), for inactives: at the highest dose activity, negative = inhibition, usual class: inhibitors; Q96KQ7; G9a H3K9 monomethylation, AlphaScreen, 2 h; note: % is set by controls: 0 for no effect and ±100 for the full control effect; nearly all actives have a fitted effect of over 75% in size
Target sequence (Q96KQ7 913-1193 limits assumed): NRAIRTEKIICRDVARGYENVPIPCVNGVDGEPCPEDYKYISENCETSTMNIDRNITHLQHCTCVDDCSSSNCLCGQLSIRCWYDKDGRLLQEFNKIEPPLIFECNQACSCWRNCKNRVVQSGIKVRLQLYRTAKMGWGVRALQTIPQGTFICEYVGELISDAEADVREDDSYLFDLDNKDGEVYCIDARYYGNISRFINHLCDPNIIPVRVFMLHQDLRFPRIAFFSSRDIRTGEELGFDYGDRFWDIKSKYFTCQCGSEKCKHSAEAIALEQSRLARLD
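G9a (20 nM) was preincubated 15 min with compound, then reacted 2 h at room temperature with 500 nM biotin-H3K9 peptide and 20 µM SAM. Monomethyl-H3K9 detected by AlphaScreen using anti-H3K9me1 antibody.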
* marks the source's active call; other numbers are inactive results; ? = inconclusive; · = no result given; [ ] = dose if it differs, or a comment. Calls come from the whole dose curve; as a rule, active = well fitted curve in the direction sought with a large enough effect; inconclusive = small, poorly fitted or top-dose-only effect, or another doubt; inactive = no such curve, though single readings can be large; an effect the other way counts as inactive or inconclusive. Potency is the fitted concentration of half-maximal effect.

SMILES	BAZ2B block	HP1b binding inh	JMJD2A Tudor	L3MBTL1 block	Sfp PPTase inh	G9a inh
Cc1cccc(N2CCN(C(=O)C3CCN(c4nnc(-n5cccc5)s4)CC3)CC2C)c1 (stereo not given)	?	-3.7%	?	-10.2%	-13.3%	50.1µM*
O=C(CSc1ncn[nH]1)c1ccc2c(c1)OCO2	11.1%	25.5%	31.6µM*	-4.3%[11.4 µM]	-4.7%	5.8%[12.7 µM]
COc1cc(C(=O)N2CCN(Cc3ccccc3C(F)(F)F)CC2)cc(OC)c1OC	31.6µM*	?	20µM*	-8.5%	?	?
CCOC(=O)N1CCC(NC(=O)c2cnn(-c3ccc(OC)cc3)c2C2CCN(C(=O)OC(C)(C)C)CC2)CC1	5.5%[57.1 µM]	36.2%	-1.6%	·	·	-32.1%[59 µM]
C/C(CC(=O)Nc1ccc(N(C)C)cc1)=N\NC(=O)c1cnccn1	-34.9%	-6.8%	79.4µM*	8.1%	56.2µM*	?
O=C(CCn1c(=S)[nH]c2ccccc2c1=O)NCC1CCCO1 (stereo not given)	1.2%	41.4%	50.1µM*	2.8%	-14.9%	?
Cc1ccc(C2C(C#N)=C(N)SC(N)=C2C#N)c(C)c1	2.6%	49.2%	89.1µM*	-23.0%	79.4µM*	?
Cc1cc(O)cc(O)c1C(=O)Cc1cscn1	-29.9%	12.8%	-8.2%	-5.0%	-9.1%	-45.9%
O=C(/C=C/c1ccccn1)c1cc(Cl)cc(Cl)c1O	-35.0%	15.7%	-1.5%[11.4 µM]	-10.8%	-4.2%	50.1µM*
Cc1ccc(NC2Nc3cc(C)nn3S2)c(C)c1 (stereo not given)	-25.3%	11.8%	?	·	11.0%	1.12µM*
O=C(CCNC(=O)c1ccc([N+](=O)[O-])cc1)NCC1COc2ccccc2O1 (stereo not given)	7.1%	8.0%	-23.0%	7.6%	·	50.1µM*
CC1CCc2c(sc(NC(=O)c3cc4nc(-c5ccc(Cl)cc5)cc(C(F)(F)F)n4n3)c2C#N)C1 (stereo not given)	-15.1%	36.9%	-4.1%	·	·	0.7%[59 µM]
O=S(=O)(c1ccccc1)N1CCC(N2CCCCCC2)CC1	?	?	3.98µM*	6.5%	-8.6%	?
Cc1ccc(-n2ncc(C(=O)NC3CCN(Cc4ccccc4)CC3)c2C2CCN(C(=O)OC(C)(C)C)CC2)cc1C	-0.5%[57.1 µM]	18.2%	-34.6%	·	·	-33.2%[59 µM]
O=C(O)c1ccc(NS(=O)(=O)c2cccc(C(=O)Nc3ccc(Br)cc3)c2)cc1	7.4%	39.2%	-13.6%	-2.7%[2.29 µM]	17.6%	20.4%[0.501 µM]
COCCn1c(SCC(=O)c2ccccc2)nc2cc(C(=O)NC3CCCC3)ccc2c1=O	3.1%	7.2%	-13.3%	·	·	3.0%[59 µM]
O=C(CCc1ccccc1)Nc1nnc(-c2cccs2)o1	-30.0%	55.6%	-6.4%	·	4.4%	?
C=CCOC(=O)C(C(C)=O)C(NC(=O)OC)c1cccc(C)c1 (stereo not given)	·	·	·	·	8.0%	·
COc1cccc(CN2CCNC(=O)C2CC(=O)N(C)CC2CCOCC2)c1 (stereo not given)	-19.7%	21.5%	-4.9%	·	13.7%	-8.5%
CC(C)CCn1nnnc1C(c1ccc(F)cc1)N1CCN(C(=O)c2ccco2)CC1 (stereo not given)	-35.5%	44.5%	-11.8%	5.4%	-3.1%	50.1µM*
CCOC(=O)N1CCN(c2ncnc3c2[nH]c2ccc(OC)cc23)CC1	3.6%	22.2%	-7.3%	-2.6%	3.0%	14.6%[2.33 µM]
O=C(CCC(=O)N1CC2CCCN2c2ccccc21)NCc1ccccc1 (stereo not given)	-37.1%	2.4%	-30.7%	·	·	0.3%[59 µM]
CCCCOc1ccc(-c2nc(SCC(N)=O)n[nH]2)cc1	8.7%	24.2%	-18.3%	2.0%	10.3%	2.2%
Cc1cc(C)cc(Oc2nc3c(c(=O)n(C)c(=O)n3C)n2Cc2ccc(F)cc2)c1	-1.3%	25.7%	7.6%	·	·	5.3%[59 µM]
CCN(CC)CCNC(=S)Nc1ccc2nc(N3CCN(CC)CC3)cc(C)c2c1	-10.8%	-6.6%	-19.9%	·	13.1%	44.7µM*
SMILES	BAZ2B block	HP1b binding inh	JMJD2A Tudor	L3MBTL1 block	Sfp PPTase inh	G9a inh
CCOC(=O)c1c(C)oc2nc(C)nc(NCC3CCN(Cc4ccccc4C)CC3)c12	5.5%[57.1 µM]	22.6%	-23.3%	·	·	-14.3%[59 µM]
COc1cccc(/C=C2\SC(=S)N(C(Cc3ccccc3)C(=O)O)C2=O)c1 (stereo not given)	?	40.9%	-34.3%	-19.1%	-16.6%	44.7µM*
O=C(CCl)N1CCN(S(=O)(=O)c2ccc3ccccc3c2)CC1	-17.6%	40.5%	-27.1%	·	14.2%	-16.9%
COc1ccc(CNC(=O)Cn2ncn3c(cc4ccccc43)c2=O)cc1	8.8%	36.9%	-12.7%	·	-18.2%	·
CCN(CC)CCCNC(=O)CCC(=O)NNc1nc2ccccc2c2nc(C)nn12	?	12.6%	-24.2%	·	14.0%	-30.0%
O=C1CCC2=C1C1(CCCC1)N=C(Nc1nc3ccccc3o1)N2	·	·	-22.0%	·	·	·
CCc1ccc(CNc2ccc3c(c2)ncn3C(C)(C)C)cc1	44.7µM*	?	63.1µM*	·	-0.1%	50.1µM*
CCOc1ccccc1C(=O)N1CC(=O)Nc2ccc(C)cc2C1c1ccccc1 (stereo not given)	-9.6%	29.1%	-13.3%	·	·	-0.5%[59 µM]
Cc1onc(C(=O)Nc2sc3c(c2C#N)CCCC3)c1[N+](=O)[O-]	-64.8%	-7.5%	-20.0%	·	50.1µM*	44.7µM*
CCc1ccc(C2c3c(-c4ccccc4O)n[nH]c3C(=O)N2Cc2cccnc2)cc1 (stereo not given)	-6.8%	32.4%	-32.4%	·	·	16.2%[59 µM]
N#Cc1c(NC(=O)C2CC(c3ccccc3Cl)=NO2)sc2c1CCC2 (stereo not given)	0.6%	-26.2%	-23.3%	-6.7%	12.3%	?
CCOc1ccc(CCNC(=O)CSCc2ccc(C)cc2)cc1OCC	-2.0%	15.4%	-22.8%	-7.0%	-13.2%	?
O=C(COC(=O)c1ncc(Cl)c(Cl)c1Cl)Nc1ccc(Cl)cn1	-14.5%	4.6%	-31.7%	-10.8%	·	44.7µM*
COc1cc([C@@H]2C[C@H]3CN(c4ccccc4)C(=O)[C@]34CCCN24)cc(OC)c1OC	2.3%	25.6%	-22.4%	9.0%	-6.3%	·
Cn1c(/C=N/NC(=O)c2ccccc2)nc2ccccc21	-21.6%	18.9%	89.1µM*	3.5%	-29.2%	?
CCCOc1ccc(Oc2nc(NC)nc(N3CCOCC3)n2)nn1	-0.6%	28.5%	-4.7%	·	·	-4.3%[59 µM]
CCN(CC)c1ccc(NC(=O)CCN2C(=O)c3ccccc3S2(=O)=O)c(C)c1	12.7%	-4.1%	-20.0%	-6.2%	·	8.91µM*
C#CCOCCOCCOCCNc1nc(N2CCN(C(=O)CCCCCCCCCCNC(=O)[C@@H](CCC(=O)O)n3cc(CCCCCN)nn3)CC2)nc(N2CCN(C(=O)CCCCCCCCCCNC(=O)[C@H](CO)n3cc(CCCSC)nn3)CC2)n1	?	28.0%	44.7µM*	-5.5%	·	-10.6%[2.33 µM]
CC(=O)c1cccc(NC(=O)CCc2nc3cccnc3n2Cc2cccs2)c1	-19.0%	15.0%	-30.1%	·	·	-2.9%[59 µM]
